According to PubChem BioAssay (NCATS):
Results filed as inconclusive are left out. Unmarked numbers belong to inactive results. The list shows a part of the results. Where a call stands in place of a potency, no number is given. The source made the active and inactive calls. Calls follow the shape of the dose curve; as a rule, active = well fitted curve in the direction sought with a large enough effect; inconclusive = small, poorly fitted or top-dose-only effect, or another doubt; inactive = no such curve, though single readings can be large; an effect the other way counts as inactive or inconclusive.

Assays:
[1] = molecular target: Rap guanine nucleotide exchange factor 3 (Homo sapiens) (UniProt O95398); assay: Confirmatory qHTS for antagonist of cAMP-regulated guanine nucleotide exchange factor 3 (EPAC1) (AID 1645880); conditions: EPAC1 Rap1B-BODIPY-GDP exchange, fluorescence; activity, negative = inhibition: at 115 µM (top of the series); also: nearly all actives have a fitted effect of over 55% in size; also: potency is read from the fitted curve at half-maximal effect
Chain of Rap guanine nucleotide exchange factor 3 (Homo sapiens) (O95398 whole entry, looked up): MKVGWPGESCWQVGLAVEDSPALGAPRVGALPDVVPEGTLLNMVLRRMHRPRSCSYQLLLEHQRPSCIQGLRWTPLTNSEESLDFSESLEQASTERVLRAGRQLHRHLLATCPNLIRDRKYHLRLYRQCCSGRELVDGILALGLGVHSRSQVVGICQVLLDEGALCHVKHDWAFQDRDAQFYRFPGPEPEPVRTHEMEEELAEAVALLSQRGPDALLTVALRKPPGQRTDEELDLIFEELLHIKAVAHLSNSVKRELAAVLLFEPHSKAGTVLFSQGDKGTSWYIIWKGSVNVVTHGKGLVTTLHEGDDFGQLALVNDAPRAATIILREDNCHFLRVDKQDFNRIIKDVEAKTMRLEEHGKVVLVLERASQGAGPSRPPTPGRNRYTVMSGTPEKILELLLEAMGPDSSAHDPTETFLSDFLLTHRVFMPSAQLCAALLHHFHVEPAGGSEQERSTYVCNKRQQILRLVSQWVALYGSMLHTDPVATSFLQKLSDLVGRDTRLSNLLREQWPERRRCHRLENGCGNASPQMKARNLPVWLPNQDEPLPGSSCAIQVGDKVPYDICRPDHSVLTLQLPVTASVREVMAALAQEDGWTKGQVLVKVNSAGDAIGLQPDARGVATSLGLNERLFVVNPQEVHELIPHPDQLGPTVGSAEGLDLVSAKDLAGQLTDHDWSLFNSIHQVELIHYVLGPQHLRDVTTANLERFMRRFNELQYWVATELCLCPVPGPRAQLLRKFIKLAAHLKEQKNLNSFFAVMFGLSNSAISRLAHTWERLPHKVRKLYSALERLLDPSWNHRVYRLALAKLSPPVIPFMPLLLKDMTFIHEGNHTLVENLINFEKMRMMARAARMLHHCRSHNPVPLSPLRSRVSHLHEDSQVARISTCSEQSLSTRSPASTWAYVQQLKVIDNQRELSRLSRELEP
Outline: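 Nucleotide exchange uses 100 nM EPAC1, 250 nM RAP1B-BODIPY-GDP and 50 uM GDP, with compounds in a concentration-titration series. After 5 min at room temperature, fluorescence (480 nm ex/540 nm em) is read every 5 min for 30 min. Data are normalized to control ATA and DMSO.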

[2] = molecular target: Rap guanine nucleotide exchange factor 4 (Homo sapiens) (UniProt Q8WZA2); assay: Confirmatory qHTS for agonist of cAMP-regulated guanine nucleotide exchange factor 4 (EPAC2) (AID 1645884);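 also: nucleotide exchange releases bodipy-GDP from Rap1 and this lowers its fluorescence; nearly all actives have a fitted effect of over 65% in size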
Chain of Rap guanine nucleotide exchange factor 4 (Homo sapiens) (Q8WZA2 whole entry, looked up): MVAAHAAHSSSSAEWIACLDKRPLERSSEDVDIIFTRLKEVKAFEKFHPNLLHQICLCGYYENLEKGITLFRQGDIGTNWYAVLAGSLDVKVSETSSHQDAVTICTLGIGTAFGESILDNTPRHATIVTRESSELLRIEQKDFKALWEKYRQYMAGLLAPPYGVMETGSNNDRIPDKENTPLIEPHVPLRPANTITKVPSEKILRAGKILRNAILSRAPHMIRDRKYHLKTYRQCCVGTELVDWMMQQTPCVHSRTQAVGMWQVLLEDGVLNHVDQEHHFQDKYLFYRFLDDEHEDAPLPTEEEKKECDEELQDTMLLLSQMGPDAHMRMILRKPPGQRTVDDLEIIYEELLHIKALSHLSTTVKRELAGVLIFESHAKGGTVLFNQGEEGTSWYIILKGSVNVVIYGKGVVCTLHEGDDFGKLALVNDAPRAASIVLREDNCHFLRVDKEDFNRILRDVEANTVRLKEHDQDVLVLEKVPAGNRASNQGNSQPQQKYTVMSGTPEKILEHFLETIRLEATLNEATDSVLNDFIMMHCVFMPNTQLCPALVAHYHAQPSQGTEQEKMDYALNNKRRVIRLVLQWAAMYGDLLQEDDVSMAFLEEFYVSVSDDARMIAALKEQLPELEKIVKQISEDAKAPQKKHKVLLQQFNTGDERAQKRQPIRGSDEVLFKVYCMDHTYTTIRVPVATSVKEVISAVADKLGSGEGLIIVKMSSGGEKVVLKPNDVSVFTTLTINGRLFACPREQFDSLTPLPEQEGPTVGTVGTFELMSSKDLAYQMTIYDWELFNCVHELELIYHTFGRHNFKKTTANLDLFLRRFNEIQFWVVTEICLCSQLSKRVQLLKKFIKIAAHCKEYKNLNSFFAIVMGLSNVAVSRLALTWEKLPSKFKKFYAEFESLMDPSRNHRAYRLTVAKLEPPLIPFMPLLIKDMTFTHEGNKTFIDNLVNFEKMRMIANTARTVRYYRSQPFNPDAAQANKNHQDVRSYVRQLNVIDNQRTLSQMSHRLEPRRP

[3] = molecular target: Rap guanine nucleotide exchange factor 3 (Homo sapiens) (UniProt O95398); assay: Counterscreen qHTS for antagonist of cAMP-regulated guanine nucleotide exchange factor 3 (EPAC1) (AID 1645888);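 also: fluorescence loss as bound BODIPY-GDP is released from Rap1B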
Outline: (§1)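 Rap1B-BODIPY-GDP 250 nM + GDP 50 uM; cpds 7-pt, final 9.74 nM–152 uM (activator mode) or from 7.32 nM upwards (inhibitor mode); RT; FI 480/540 nm at 5 and 30 min, then ± cAMP, reread.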

[4] = molecular target: Rap guanine nucleotide exchange factor 3 (Homo sapiens) (UniProt O95398); assay: Counterscreen qHTS for agonist of cAMP-regulated guanine nucleotide exchange factor 3 (EPAC1) (AID 1645889); also: nearly all actives have a fitted effect of over 40% in size; also: potency is read from the fitted curve at half-maximal effect
Outline: as §1

[5] = molecular target: Rap guanine nucleotide exchange factor 4 (Homo sapiens) (UniProt Q8WZA2); assay: Confirmatory qHTS for antagonist of cAMP-regulated guanine nucleotide exchange factor 4 (EPAC2) (AID 1645885); also: nearly all actives have a fitted effect of over 25% in size; also: potency is read from the fitted curve at half-maximal effect
[6] = molecular target: Tumor susceptibility gene 101 protein (Homo sapiens) (UniProt Q99816); assay: qHTS Assay for Iinhibitors of HIV-1 Budding by Blocking the Interaction of PTAP/TSG101: Hit Validation (AID 651600); also: nearly all actives have a fitted effect of over 70% in size; also: potency is read from the fitted curve at half-maximal effect
Chain of Tumor susceptibility gene 101 protein (Homo sapiens) (Q99816 whole entry, looked up): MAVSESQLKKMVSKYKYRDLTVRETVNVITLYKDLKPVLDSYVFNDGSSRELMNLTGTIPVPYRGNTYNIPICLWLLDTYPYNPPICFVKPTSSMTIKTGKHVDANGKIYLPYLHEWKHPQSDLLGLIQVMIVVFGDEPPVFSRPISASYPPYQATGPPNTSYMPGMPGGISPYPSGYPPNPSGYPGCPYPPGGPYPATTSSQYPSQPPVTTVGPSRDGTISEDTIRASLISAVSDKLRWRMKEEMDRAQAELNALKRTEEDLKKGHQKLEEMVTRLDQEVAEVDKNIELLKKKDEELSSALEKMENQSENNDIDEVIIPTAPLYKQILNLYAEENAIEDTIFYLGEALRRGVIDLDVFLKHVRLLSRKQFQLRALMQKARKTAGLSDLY
Outline: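 Measuring PTAP–Tsg101 interaction by FP: protein at 10 uM and fluorescent peptide at 50 nM (final), buffer 10 mM HEPES pH 7.5 with 0.15 M NaCl, 3 mM EDTA, 0.1 mM TCEP, 0.01% Tween 20; 20 min incubation, r.t.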

[7] = molecular target: Flap endonuclease 1 (Homo sapiens) (UniProt P39748); assay: qHTS Assay for the Inhibitors of FEN1: Confirmatory Assay for Cherry-picked Compounds (AID 720498); conditions: FEN1 flap cleavage, TAMRA/BHQ2 fluorogenic DNA substrate; also: potency is read from the fitted curve at half-maximal effect; nearly all actives have a fitted effect of over 60% in size
Chain of Flap endonuclease 1 (Homo sapiens) (P39748 whole entry, looked up): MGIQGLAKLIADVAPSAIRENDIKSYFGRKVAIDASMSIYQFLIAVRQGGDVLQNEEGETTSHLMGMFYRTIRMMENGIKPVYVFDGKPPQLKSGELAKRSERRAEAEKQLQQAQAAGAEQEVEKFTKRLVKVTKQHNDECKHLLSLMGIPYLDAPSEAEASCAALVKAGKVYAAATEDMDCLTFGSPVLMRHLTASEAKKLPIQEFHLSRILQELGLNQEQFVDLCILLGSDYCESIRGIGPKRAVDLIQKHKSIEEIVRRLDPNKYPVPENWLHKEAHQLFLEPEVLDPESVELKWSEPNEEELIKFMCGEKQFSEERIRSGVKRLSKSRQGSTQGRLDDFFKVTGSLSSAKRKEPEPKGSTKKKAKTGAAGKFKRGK
Outline: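 FEN1 at 10 nM was preincubated with compound for 15 min at room temperature, then 50 nM (final) double-flap DNA substrate was added. TAMRA fluorescence released from the BHQ-2-quenched flap was read at 0 and 15 min (ex 525/em 598 nm).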

[8] = molecular target: DNA polymerase kappa (Homo sapiens) (UniProt Q9UBT6); assay: qHTS for Inhibitors of Polymerase Kappa: Confirmatory Assay for Cherry-picked Compounds (AID 720501); conditions: purified Pol-kappa, fluorescent strand-displacement substrate; also: potency is read from the fitted curve at half-maximal effect
Chain of DNA polymerase kappa (Homo sapiens) (Q9UBT6 whole entry, looked up): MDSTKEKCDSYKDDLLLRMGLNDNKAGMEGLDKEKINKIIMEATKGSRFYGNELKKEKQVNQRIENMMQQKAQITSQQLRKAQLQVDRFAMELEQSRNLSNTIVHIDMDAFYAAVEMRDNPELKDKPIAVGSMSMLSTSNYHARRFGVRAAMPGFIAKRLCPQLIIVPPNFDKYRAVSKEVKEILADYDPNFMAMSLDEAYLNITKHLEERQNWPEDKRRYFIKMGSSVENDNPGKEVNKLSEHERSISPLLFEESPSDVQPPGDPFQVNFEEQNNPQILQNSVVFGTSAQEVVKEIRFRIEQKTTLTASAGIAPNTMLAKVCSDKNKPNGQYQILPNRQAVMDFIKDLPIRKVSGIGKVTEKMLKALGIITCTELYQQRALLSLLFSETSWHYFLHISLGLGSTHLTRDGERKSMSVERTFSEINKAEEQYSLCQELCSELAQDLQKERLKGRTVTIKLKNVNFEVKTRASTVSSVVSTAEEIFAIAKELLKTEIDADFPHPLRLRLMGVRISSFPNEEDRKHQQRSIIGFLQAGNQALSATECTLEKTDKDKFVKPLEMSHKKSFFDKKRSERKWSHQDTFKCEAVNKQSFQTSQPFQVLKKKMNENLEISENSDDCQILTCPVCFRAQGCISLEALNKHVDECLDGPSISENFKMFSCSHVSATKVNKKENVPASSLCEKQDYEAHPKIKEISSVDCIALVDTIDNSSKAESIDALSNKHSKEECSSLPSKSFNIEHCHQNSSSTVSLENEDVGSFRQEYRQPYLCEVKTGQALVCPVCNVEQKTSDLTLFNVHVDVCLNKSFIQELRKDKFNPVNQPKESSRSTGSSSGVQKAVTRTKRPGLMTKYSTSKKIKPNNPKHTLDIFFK
Outline: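 Strand-displacement fluorescence read-out: TAMRA reporter released from a BHQ-2-quenched template, measured at 525/598 nm over a 10 min kinetic window. Substrate was 50 nM final; enzyme was 10 nM Pol-kappa, preincubated 15 min at room temperature with compound.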

[9] = molecular target: Bifunctional 3'-5' exonuclease/ATP-dependent helicase WRN (Homo sapiens) (UniProt Q14191); assay: qHTS for Inhibitors of WRN Helicase: Confirmatory Assay for Cherry-picked Compounds. (AID 720497); conditions: WRN helicase DNA unwinding, fluorescence kinetic; also: potency is read from the fitted curve at half-maximal effect; nearly all actives have a fitted effect of over 65% in size
Outline: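 Compound and 20 nM WRN incubated 15 min, RT. Forked duplex (100 nM) plus ATP (2 mM) added. Fluorescence monitored kinetically and normalized to controls.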

[10] = qHTS for Inhibitors of WRN Helicase: Thiazole Orange DNA Binding Counterscreen (AID 720499);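 also: drop in dye fluorescence marks compound binding to DNA; nearly all actives have a fitted effect of over 60% in size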
Outline: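 Thiazole orange displacement from unlabeled DNA (50 nM DNA, 100 nM dye) was monitored by fluorescence, ex 480/em 530 nm, following 15 min room-temperature incubation with pintool-dispensed compounds.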

[11] = molecular target: RecQ-like DNA helicase BLM (Homo sapiens) (UniProt P54132); assay: qHTS for Inhibitors of WRN Helicase: BLM Helicase Counterscreen for WRN Inhibitors (AID 720503); conditions: Recombinant BLM helicase DNA unwinding, red fluorescence; also: potency is read from the fitted curve at half-maximal effect; nearly all actives have a fitted effect of over 60% in size
Chain of RecQ-like DNA helicase BLM (Homo sapiens) (P54132 whole entry, looked up): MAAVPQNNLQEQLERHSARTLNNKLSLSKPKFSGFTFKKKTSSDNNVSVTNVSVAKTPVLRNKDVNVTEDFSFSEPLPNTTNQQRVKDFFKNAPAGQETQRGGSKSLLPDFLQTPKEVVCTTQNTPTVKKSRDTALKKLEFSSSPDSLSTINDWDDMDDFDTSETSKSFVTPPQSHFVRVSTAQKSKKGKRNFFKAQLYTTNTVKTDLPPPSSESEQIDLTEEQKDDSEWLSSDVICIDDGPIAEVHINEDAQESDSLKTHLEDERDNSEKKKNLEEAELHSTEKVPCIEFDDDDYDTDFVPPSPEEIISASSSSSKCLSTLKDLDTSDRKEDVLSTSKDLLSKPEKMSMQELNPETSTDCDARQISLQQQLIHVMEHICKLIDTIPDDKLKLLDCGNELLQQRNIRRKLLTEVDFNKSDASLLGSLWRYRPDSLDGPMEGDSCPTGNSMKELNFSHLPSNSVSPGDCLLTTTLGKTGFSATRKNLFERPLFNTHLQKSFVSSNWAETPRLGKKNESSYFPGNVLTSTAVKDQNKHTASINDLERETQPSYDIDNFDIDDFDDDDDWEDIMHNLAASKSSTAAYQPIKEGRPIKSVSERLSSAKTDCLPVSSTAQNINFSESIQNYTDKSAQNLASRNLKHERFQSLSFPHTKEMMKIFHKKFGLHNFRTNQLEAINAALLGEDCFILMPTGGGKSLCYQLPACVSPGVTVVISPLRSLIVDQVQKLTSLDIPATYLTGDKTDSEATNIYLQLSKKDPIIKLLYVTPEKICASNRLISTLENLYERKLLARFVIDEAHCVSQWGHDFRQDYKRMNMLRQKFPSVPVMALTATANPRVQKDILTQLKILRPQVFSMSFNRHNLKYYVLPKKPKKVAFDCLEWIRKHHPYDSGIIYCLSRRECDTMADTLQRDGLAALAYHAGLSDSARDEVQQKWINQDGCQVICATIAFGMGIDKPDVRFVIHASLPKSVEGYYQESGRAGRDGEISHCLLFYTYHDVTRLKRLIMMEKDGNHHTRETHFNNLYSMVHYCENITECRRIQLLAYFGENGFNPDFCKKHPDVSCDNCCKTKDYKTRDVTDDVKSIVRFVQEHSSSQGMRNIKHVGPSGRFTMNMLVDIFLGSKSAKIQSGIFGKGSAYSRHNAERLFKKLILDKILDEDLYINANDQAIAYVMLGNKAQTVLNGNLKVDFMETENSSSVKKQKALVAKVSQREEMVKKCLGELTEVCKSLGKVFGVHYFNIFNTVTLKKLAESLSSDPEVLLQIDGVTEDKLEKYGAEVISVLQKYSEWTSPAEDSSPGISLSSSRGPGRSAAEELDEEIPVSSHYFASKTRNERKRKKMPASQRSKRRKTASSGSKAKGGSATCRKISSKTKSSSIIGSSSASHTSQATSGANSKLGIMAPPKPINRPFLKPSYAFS
Outline: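 Steps: compounds added to 1 nM BLM in pH 8.0 Tris buffer with 2 mM MgCl2; 15 min room-temperature incubation; substrates added (100 nM DNA, 2 mM ATP final); discontinuous kinetic fluorescence measurement, reads spaced 15 min.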

Structure (SMILES): COC(=O)CCc1nc2cc(Cl)ccc2n(Cc2ccccc2)c1=O
- Potency [1]: inactive
- Potency [2]: inactive
- Potency [3]: inactive

Structure (SMILES): O=C(NCCOc1ccc(F)cc1)c1ccccc1SCc1ccccc1
- Potency [1]: inactive
- activation [2]: 7.88% [at 17.1 µM, percent relative to cAMP agonist control]
- activity change, negative = inhibition [3]: 18.3% [at 30.8 µM]

Structure (SMILES): COc1cc2c(cc1OC)C1(C)N(CC2)C(C(C)=O)=NN1c1ccc(Cl)cc1 (centres undefined)
- Potency [1]: inactive
- activation [2]: 18% [at 17.1 µM, percent relative to cAMP agonist control]
- activity change, negative = inhibition [3]: 5.93% [at 30.8 µM]
- Potency [4]: 3.55 µM (active)

Structure (SMILES): O=C1OC(c2ccccc2)(c2ccccc2)c2ccccc21
- Potency [1]: inactive
- activity change, negative = inhibition [3]: 2.72% [at 30.8 µM]

Structure (SMILES): COC(=O)c1cc2ccccc2n1S(=O)(=O)c1ccccc1
- Potency [1]: inactive
- Potency [3]: inactive

Structure (SMILES): Cc1ccc(CNC(=O)c2cccc3c2C(=O)c2ccc(N4CCC(C)CC4)cc2S3(=O)=O)cc1
- Potency [1]: inactive
- Potency [5]: inactive
- Potency [4]: 11.2 µM (active)

Structure (SMILES): c1ccc(-c2cnn3c(-c4ccccc4)c(-c4ccccc4)nc3n2)cc1
- Potency [6]: inactive
- Potency [1]: inactive
- Potency [5]: inactive
- Potency [3]: inactive

Structure (SMILES): COc1ccc(C(=O)Nc2nc(-c3ccc([N+](=O)[O-])cc3)c(-c3ccc(OC)cc3)s2)cc1
- Potency [6]: inactive
- Potency [1]: inactive
- Potency [5]: inactive
- Potency [3]: inactive
- Potency [4]: 63.1 µM (active)

Structure (SMILES): CC(C)(C)C1COc2ccccc2N1C(=O)c1ccccc1Cl (centres undefined)
- Potency [1]: inactive
- Potency [5]: 30.1 µM (active)
- Potency [4]: inactive

Structure (SMILES): CN1C(=O)c2cccc3c(N)ccc(c23)C1=O
- Potency [6]: 5.8 µM (active)
- Potency [1]: inactive
- Potency [5]: inactive
- Potency [3]: inactive
- Potency [4]: 10 µM (active)

Structure (SMILES): Cn1ccc(=Nc2ccc(NC(=O)c3ccc(N=c4ccn(C)c5ccc([N+](=O)[O-])cc45)cc3)cc2)cc1
- Potency [7]: 9.53 µM (active)
- Potency [8]: 4.23 µM (active)
- Potency [1]: 42.6 µM (active)
- Potency [5]: 16.9 µM (active)
- Potency [3]: inactive

Structure (SMILES): COc1cccc(/C(O)=C/c2nc3ccc(C(=O)NCCc4ccc(Cl)cc4)cc3[nH]c2=O)c1
- Potency [6]: inactive
- Potency [1]: inactive
- Potency [5]: inactive
- Potency [3]: inactive

Structure (SMILES): COc1cccc(/C=N/NC(=O)c2[nH]nc3c2CCc2ccccc2-3)c1O
- Potency [9]: 21.5 µM (active)
- outcome [10]: inactive
- Potency [11]: 6.81 µM (active)
- Potency [1]: 33.8 µM (active)
- Potency [5]: inactive
- Potency [3]: inactive

Structure (SMILES): CC(C)CCN1C(=O)c2cccc3c(N)ccc(c23)C1=O
- Potency [6]: 16.3 µM (active)
- Potency [1]: inactive
- Potency [5]: inactive
- activity change, negative = inhibition [3]: 154% [at 30.8 µM]
- Potency [4]: 12.6 µM (active)
